# This excerpt belongs to a sample that is enriched for hits.
# Pf apPOL inh – Pf-apPOL inhibitors, biochemical, fluorescence; inhibition, % at 10 µM; Recombinant Pf-apPOL, molecular beacon fluorescence, 1.5 h; Plasmodium falciparum apicoplast DNA polymerase (apPOL); actives 0.25% (n = 210,000)
# mHTT CaM bind – mutant huntingtin-calmodulin interaction inhibitors – biochemical, AlphaScreen, primary screen. AlphaScreen His-mHTT/GST-CaM binding, luminescence. inhibition, % at 15 µM. AID 1671202, 2021. P42858. actives 3.6% (n = 190,000);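 further: 0% = both proteins with DMSO and 100% = one protein alone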
# * = called active by the depositor; i = inactive; x = not tested or not shown. No stated cut-off is given here; in the data, active means inhibition above about 50%; inactive means the rest.
SMILES,Pf apPOL inh,mHTT CaM bind
O=C(Nc1ccc2c(N3CCOCC3)ncnc2c1)c1cccc(F)c1,0,6
O=C(NC1CCCc2ccccc21)C1CCN(Cc2c[nH]c3ccccc23)CC1 (centres undefined),-2,70*
CC(C(=O)Nc1cccc2c1C(=O)c1ccccc1-2)N1C(=O)C2C3C=CC(C3)C2C1=O (centres undefined),-1,61*
NC(=O)CSc1nc2ccccc2nc1SCC(N)=O,-5,-3
Cc1ccc(N2COc3ccc(Br)cc3C2)cc1,1,73*
COc1ccc(NC(=O)CN2CCC3(CC2)N=C(c2ccc(C)cc2)C(=O)N3)c(OC)c1,-2,39
CC12CC3CC(C)(C1)CC(C(=O)NCc1ccccn1)(C3)C2,-7,3
COc1cc(/C=C2/C(=O)ON=C2C)ccc1OCc1ccc(C)cc1,-9,70*
O=C(Nc1ccc(N=Nc2ccccc2)cc1)c1ccc([N+](=O)[O-])cc1,2,7
COc1ccc(Br)cc1CNc1ccc2c(c1)OCO2,-7,98*
COc1cc(C2Nc3ccccc3NC3=C2C(=O)CC(c2cccs2)C3)cc(OC)c1OC (centres undefined),-10,10
CC(C(=O)NCCN1CCCC1)C1CCN(S(=O)(=O)c2ccc(Cl)s2)CC1 (centres undefined),-1,-1
O=C1C(Nc2ccccc2)=C(N2CCCCC2)C(=O)c2ccccc21,8,24
Cc1ccc(C)c(-c2noc(-c3c(O)c4ccccc4[nH]c3=O)n2)c1,-12,-7
COCCN=C1Nc2ccccc2NC12CCCN(C(=O)c1n[nH]c3c1CCCC3)C2 (centres undefined),-2,-2
CCC(=O)N1CCc2sc(C(=O)NC(C)C)cc2C1,-2,2
Cc1cc(C)c(O)c(N=Cc2cc3c(cc2[N+](=O)[O-])OCO3)c1,-2,52*
CC1=NN(C(=O)c2ccccc2)C(O)(c2ccc(Br)cc2)C1 (centres undefined),-3,17
Cc1ccnc(Nc2nc(-c3ccc(Cl)cc3)cs2)c1,-3,2
O=C(NCCOc1ccc(-c2ccccn2)nn1)c1cc(Cl)ccc1Cl,3,100*
CCc1nnc(NC(=O)CSc2ncccn2)s1,0,-5
COc1cccc(NC(=O)N2CCc3c(nc4cc(-c5ccccc5Cl)[nH]n4c3=O)C2)c1,0,51*
O=C(NCc1cccc(F)c1)c1cn2ccncc2n1,2,-1
COc1ccc(Nc2nnc(-c3ccc(C)c(S(N)(=O)=O)c3)c3ccccc23)cc1C(N)=O,-6,54*
Fc1ccc(CSc2nnc(-c3ccco3)n2-c2ccccc2)cc1,-15,10
SMILES,Pf apPOL inh,mHTT CaM bind
O=[N+]([O-])c1cccc(C=Nc2cc(Cl)ccc2O)c1,-3,59*
Cc1cc(C)n(C(CC(=O)O)C(=O)O)n1 (centres undefined),0,-3
Cc1cc(C(=O)N2CCC(c3nnc(-c4ccc(F)cc4)o3)CC2)c(C)o1,-5,100*
COc1cc(OC)cc(C2=Cc3ccccc3C(CC(C)=O)N2c2ccc(-c3cccs3)cc2)c1 (centres undefined),-3,40
CCc1c(O)nc(SCC(=O)Nc2cccc(Cl)c2C)n(-c2ccccc2)c1=O,-1,2
COc1cc(/C=C2N=C(/C=C/c3ccc(Cl)cc3)OC\2=O)cc(OC)c1OC,-3,-3
Cc1nc2cc(-c3noc(-c4ccc(C#N)cc4)n3)ccc2o1,0,-5
CCCCSc1nc2c(c(=O)n1-c1ccc(C)cc1)SCC2,-5,-2
O=C1OC(c2cc(Cl)ccc2Cl)=N/C1=C\c1ccco1,86*,3
CCN1CCN(C(=O)C(C)C2CCN(S(=O)(=O)c3ccc(Cl)s3)CC2)CC1 (centres undefined),4,-3
CCCCN1CCN(C(=O)CCC2CCCN(c3cc(NC4CC4)ncn3)C2)CC1 (centres undefined),0,18
CCc1nncn1C1CCN(S(=O)(=O)c2ccc(C#N)cc2)C1 (centres undefined),-6,0
COc1cc(CN2CCSCC2)cc(I)c1O,-2,6
Oc1c(Cl)cc(Cl)cc1C=Nc1c(-c2ccco2)nc2ccccn12,-2,64*
O=C(CN1C(=O)/C(=C/c2ccc(Cl)cc2)Sc2ccccc21)NCCN1CCCC1,4,24
Cc1ccc(NC(=O)Cc2nc(-c3cccnc3)n[nH]2)cc1,0,-3
CC(C)C(=O)Nc1ccc(C2(C(=O)NCc3ccc4c(c3)OCO4)CCCCC2)cc1,0,0
COc1ccc(NC(C)=O)cc1NC(=O)Cc1cn(Cc2ccccc2)c2ccccc12,-8,83*
CCOc1ccccc1C1N(c2ccc(F)cc2)C(=O)C2CCCN21 (centres undefined),-1,1
CCn1ccc(C(=O)N2CCCn3nc(-c4cccc(OC)c4)cc3C2)n1,4,8
O=S(=O)(N(Cc1ccccc1)[C@H](CO)Cc1ccccc1)N(Cc1ccccc1)[C@H](CO)Cc1ccccc1,-2,0
CCOC(CNC(=O)c1ccc2c(c1)ncn2-c1cc(Cl)ccc1OC)OCC,-4,53*
CN1CCC(NC(=O)c2ccc3c(c2)N(C(=O)c2ccc(F)cc2)CC3)CC1,-1,0
Cc1ccnc(N2CCCC(C(=O)N3CCN(c4cccc(C(F)(F)F)c4)CC3)C2)n1 (centres undefined),2,78*
O=c1c(-c2ccccc2)c(O)nc2ccccn12,-1,x
SMILES,Pf apPOL inh,mHTT CaM bind
CC(C)CNC(=O)C1CC(=O)N(Cc2ccccc2F)C1 (centres undefined),-4,-5
Cc1nn(C)cc1C(=O)CC(=O)C(F)(F)F,x,-4
O=C1OC(c2cc([N+](=O)[O-])ccc2Cl)=N/C1=C\c1cccc(Br)c1,-2,10
Clc1ccc(CSc2nc(NCc3ccco3)c3ccccc3n2)cc1,-8,25
O=C(Cn1cnc2ccccc2c1=O)NCCO,-3,-6
CCOc1cccc2c1OC(c1cc(OC)ccc1OC)N1N=C(c3ccco3)CC21 (centres undefined),-20,8
CCCn1cc2c3c(cccc31)CN(C(=O)c1ccc(F)cc1)CC2,0,94*
O=C(CN1C(=O)/C(=C/c2ccccc2)Sc2ccccc21)NCc1ccccn1,-8,72*
CCC(=O)N1CCCC(c2ccnc(Nc3ccc(C)cc3)n2)C1 (centres undefined),-12,56*
O=C(CSc1cn(Cc2cccc(F)c2)c2ccccc12)N1CCCCC1,3,27
O=C1CCCC2=C1C(c1cccc([N+](=O)[O-])c1)Nc1ccc(C(=O)c3ccccc3)cc1N2 (centres undefined),-8,56*
COc1cc(C(=O)O/N=C2\C=CC(=O)C=C2C)cc(OC)c1OC,0,i
Cc1ccc2c(c1)NC(c1ccc([N+](=O)[O-])cc1)C1CC=CC21 (centres undefined),-6,43
O=C1c2ccccc2C(=O)c2c1ccc(C(=O)N1CCC3(CC1)OCCO3)c2NCCO,1,41
CCc1ccccc1NC(=O)Cn1ccc2c(=O)[nH]ccc21,30,23
COc1cccc(-c2cn3c(n2)N(C(=O)Cc2cccs2)CCC3)c1,-4,82*
O=C(CSc1nc2ccccc2o1)NCCSCc1ccco1,63*,x
C=CCN1C(=O)C(=O)C(=C(O)c2ccccc2)C1c1ccccc1 (centres undefined),-14,0
O=C(c1ccccc1Cl)c1coc2ccc(Cl)cc2c1=O,1,98*
CN1CCn2cc(S(=O)(=O)Nc3ccc(Cl)cc3)cc2C1=O,-6,-5
